# Records with an inconclusive call do not appear. The source made the active and inactive calls. Calls come from the whole dose curve; tested in HEK293 reporter line.
# Experiment: qHTS for Inhibitors of the Functional Ribonucleoprotein Complex (vRNP) of Lassa (LASV) Arenavirus: Viability assay - alamar blue signal for LASV Primary Screen (AID 1347083)
# Conditions: cell viability, alamar blue fluorescence (LASV minigenome counter-screen); series mostly up to 57.5 µM; activity change, negative = reduced viability: at the top concentration
# % is set by controls: 0 for no effect and ±100 for the full control effect; potency is the fitted concentration of half-maximal effect.
# Note: nearly all actives have a fitted effect of over 80% in size.
Structure (SMILES),Potency,"activity change, negative = reduced viability"
CC(=O)Oc1ccccc1C(=O)O,inactive,–
COc1ccccc1O,–,16.2% [at 115 µM] (inactive)
CC(C[N+](C)(C)C)OC(N)=O (stereo not given),inactive,–
COc1cc(Nc2ncc3c(n2)-c2ccc(Cl)cc2C(c2c(F)cccc2OC)=NC3)ccc1C(=O)O,–,-68.9% (inactive)
CC(C)(C)c1cc(C(C)(C)C)c(NC(=O)c2c[nH]c3ccccc3c2=O)cc1O,–,-20.3% (inactive)
CS(=O)(=O)c1cccc(CNc2nc(Nc3ccc4c(c3)CCC(=O)N4)ncc2C(F)(F)F)c1,38.5 µM (active),–
CC(C)C[C@H](NC(=O)[C@@H](O)[C@H](N)Cc1ccccc1)C(=O)O,inactive,–
COc1ccc(CC2SC(=O)NC2=O)cc1C(=O)NCc1ccc(C(F)(F)F)cc1 (stereo not given),–,-11.6% (inactive)
Nc1ccccc1NC(=O)c1ccc(CNc2nccc(-c3cccnc3)n2)cc1,6.85 µM (active),–
CN(C)c1ccc(N=NS(=O)(=O)O)cc1,–,7.13% [at 115 µM] (inactive)
CN(C)CCN(C)C(=O)c1ccc(NC(=O)Nc2ccc(-c3nc(N4CCOCC4)c4ccn(CC(F)(F)F)c4n3)cc2)cc1,0.0485 µM (active),–
O=C(O)CNC(=O)CNC(=O)CNC(=O)CSC(=O)c1ccccc1,–,12.6% (inactive)
N#Cc1c(O)c2c(-c3ccc(-c4ccccc4O)cc3)csc2[nH]c1=O,–,-2.48% (inactive)
CCc1c(C)[nH]c2c1C(=O)C(CN1CCOCC1)CC2 (stereo not given),inactive,–
Nc1cccc(S(=O)(=O)N2CCCN(S(=O)(=O)c3ccc4c(c3)OCCO4)CC2)c1,–,-8.21% (inactive)
CC1(C)OC2=C(C(=O)c3ccccc3C2=O)[C@H](NCc2ccccc2)[C@H]1O,3.06 µM (active),–
CC(C)(C(=O)NCC(F)(F)C(F)(F)F)C(=O)N[C@@H]1C(=O)Nc2ccccc2-c2ccccc21,19.3 µM (active),–
CCCCC(CC)COC(=O)c1ccccc1C(=O)O (stereo not given),–,14.9% [at 115 µM] (inactive)
CC(=O)Oc1cccc(C)c1,–,5.81% (inactive)
NCCCC(N)(C(=O)O)C(F)F (stereo not given),inactive,–

Structure (SMILES),Potency,"activity change, negative = reduced viability"
[O-][n+]1cccc(CO)c1,–,5.64% (inactive)
CCN1CCN(Cc2ccc(-c3cc4c(N[C@H](C)c5ccccc5)ncnc4[nH]3)cc2)CC1,0.0077 µM (active),–
CCCCCCCC(=O)OCC(O)CO (stereo not given),–,-5.18% (inactive)
COc1ccc2c(c1)CC[C@H]1[C@@H]2CC[C@]2(C)[C@@H](NCCCCCCN3C(=O)C=CC3=O)CC[C@H]12,–,-0.964% (inactive)
Cc1ccccc1N=Nc1ccc(N=Nc2c(O)ccc3ccccc23)c(C)c1,–,0.899% (inactive)
COc1cccc(OC)c1-c1cc(C(=O)NC2(C(=O)O)C3CC4CC(C3)CC2C4)nn1-c1ccnc2cc(Cl)ccc12 (stereo not given),–,-6.33% (inactive)
OCCC#Cc1nc(-c2ccc(F)cc2)c(-c2ccncc2)n1CCCc1ccccc1,–,-38.5% (inactive)
CC(=O)NC(C)c1ccc(Oc2ccc(OC(C)C)cc2)cc1 (stereo not given),–,4.48% (inactive)
NC(=O)C1CCCc2c1[nH]c1ccc(Cl)cc21 (stereo not given),–,-22% (inactive)
CC(=O)Nc1ccc(O)cc1,inactive,–
N[C@H]1C(O)O[C@H](CO)[C@@H](O)[C@@H]1O (stereo not given in full),–,7.91% (inactive)
N#C/C(=C1\SCC(c2ccccc2Cl)S1)n1ccnc1 (stereo not given),–,-5.8% (inactive)
CC1=C(C/C=C(\C)CCC[C@H](C)CCC[C@H](C)CCCC(C)C)C(=O)c2ccccc2C1=O,–,1.31% (inactive)
CC[N+](C)(CC)CCOC(=O)C(O)(c1ccccc1)C1CCCCC1 (stereo not given),–,6.56% (inactive)
Cc1ccccc1C(C(=O)NC1CCCC1)N(C(=O)Cn1cnc2ccccc21)c1cccc(F)c1 (stereo not given),–,-6.57% (inactive)
OCCCc1ccccc1,inactive,–
OC[C@H]1O[C@@H](n2cnc3c2NC=NC[C@@H]3O)C[C@H]1O,–,-11.9% (inactive)
CC1=C(/C=C/C(C)=C/C=C/C(C)=C/C(=O)O)C(C)(C)CCC1,inactive,–
CC(C)(C)c1cc(C(=O)O)c(NC(=O)Nc2ccc3[nH]ncc3c2)s1,–,-24.1% (inactive)
CCCCCCCCCCCCCC(=O)OC(C)C,–,7.34% (inactive)

# Experiment: qHTS for Inhibitors of the Functional Ribonucleoprotein Complex (vRNP) of Lymphocytic Choriomeningitis Arenaviruses (LCMV): Viability assay - alamar blue signal for LCMV Primary Screen (AID 1347085)
# Conditions: alamar blue viability counter-screen, LCMV vRNP screen cells; series mostly up to 57.5 µM; activity change, negative = lower viability: at the top concentration
Structure (SMILES),Potency,"activity change, negative = lower viability"
CC(=O)Oc1ccccc1C(=O)O,inactive,–
COc1ccccc1O,–,12.5% [at 115 µM] (inactive)
CC(C[N+](C)(C)C)OC(N)=O (stereo not given),inactive,–
COc1cc(Nc2ncc3c(n2)-c2ccc(Cl)cc2C(c2c(F)cccc2OC)=NC3)ccc1C(=O)O,–,-71.2% (inactive)
CC(C)(C)c1cc(C(C)(C)C)c(NC(=O)c2c[nH]c3ccccc3c2=O)cc1O,–,-12.9% (inactive)
CS(=O)(=O)c1cccc(CNc2nc(Nc3ccc4c(c3)CCC(=O)N4)ncc2C(F)(F)F)c1,–,-13.1% (inactive)
CC(C)C[C@H](NC(=O)[C@@H](O)[C@H](N)Cc1ccccc1)C(=O)O,inactive,–
COc1ccc(CC2SC(=O)NC2=O)cc1C(=O)NCc1ccc(C(F)(F)F)cc1 (stereo not given),38.5 µM (active),–
Nc1ccccc1NC(=O)c1ccc(CNc2nccc(-c3cccnc3)n2)cc1,12.2 µM (active),–
CN(C)c1ccc(N=NS(=O)(=O)O)cc1,–,21.2% [at 115 µM] (inactive)
CN(C)CCN(C)C(=O)c1ccc(NC(=O)Nc2ccc(-c3nc(N4CCOCC4)c4ccn(CC(F)(F)F)c4n3)cc2)cc1,0.0432 µM (active),–
O=C(O)CNC(=O)CNC(=O)CNC(=O)CSC(=O)c1ccccc1,–,4.15% (inactive)
N#Cc1c(O)c2c(-c3ccc(-c4ccccc4O)cc3)csc2[nH]c1=O,–,-1.1% (inactive)
CCc1c(C)[nH]c2c1C(=O)C(CN1CCOCC1)CC2 (stereo not given),inactive,–
Nc1cccc(S(=O)(=O)N2CCCN(S(=O)(=O)c3ccc4c(c3)OCCO4)CC2)c1,–,-3.1% (inactive)
CC1(C)OC2=C(C(=O)c3ccccc3C2=O)[C@H](NCc2ccccc2)[C@H]1O,2.17 µM (active),–
CC(C)(C(=O)NCC(F)(F)C(F)(F)F)C(=O)N[C@@H]1C(=O)Nc2ccccc2-c2ccccc21,5.44 µM (active),–
CCCCC(CC)COC(=O)c1ccccc1C(=O)O (stereo not given),–,13.8% [at 115 µM] (inactive)
CC(=O)Oc1cccc(C)c1,–,-2.78% (inactive)
NCCCC(N)(C(=O)O)C(F)F (stereo not given),inactive,–

Structure (SMILES),Potency,"activity change, negative = lower viability"
[O-][n+]1cccc(CO)c1,–,5.73% (inactive)
CCN1CCN(Cc2ccc(-c3cc4c(N[C@H](C)c5ccccc5)ncnc4[nH]3)cc2)CC1,–,-110% (inactive)
CCCCCCCC(=O)OCC(O)CO (stereo not given),–,8.71% (inactive)
COc1ccc2c(c1)CC[C@H]1[C@@H]2CC[C@]2(C)[C@@H](NCCCCCCN3C(=O)C=CC3=O)CC[C@H]12,–,1.03% (inactive)
Cc1ccccc1N=Nc1ccc(N=Nc2c(O)ccc3ccccc23)c(C)c1,–,-1.75% (inactive)
COc1cccc(OC)c1-c1cc(C(=O)NC2(C(=O)O)C3CC4CC(C3)CC2C4)nn1-c1ccnc2cc(Cl)ccc12 (stereo not given),–,1.55% (inactive)
OCCC#Cc1nc(-c2ccc(F)cc2)c(-c2ccncc2)n1CCCc1ccccc1,–,-13.7% (inactive)
CC(=O)NC(C)c1ccc(Oc2ccc(OC(C)C)cc2)cc1 (stereo not given),–,3.18% (inactive)
NC(=O)C1CCCc2c1[nH]c1ccc(Cl)cc21 (stereo not given),–,-6.71% (inactive)
CC(=O)Nc1ccc(O)cc1,inactive,–
N[C@H]1C(O)O[C@H](CO)[C@@H](O)[C@@H]1O (stereo not given in full),–,8.75% (inactive)
N#C/C(=C1\SCC(c2ccccc2Cl)S1)n1ccnc1 (stereo not given),–,-6.99% (inactive)
CC1=C(C/C=C(\C)CCC[C@H](C)CCC[C@H](C)CCCC(C)C)C(=O)c2ccccc2C1=O,–,-9.98% (inactive)
CC[N+](C)(CC)CCOC(=O)C(O)(c1ccccc1)C1CCCCC1 (stereo not given),–,6.7% (inactive)
Cc1ccccc1C(C(=O)NC1CCCC1)N(C(=O)Cn1cnc2ccccc21)c1cccc(F)c1 (stereo not given),–,9.92% (inactive)
OCCCc1ccccc1,inactive,–
OC[C@H]1O[C@@H](n2cnc3c2NC=NC[C@@H]3O)C[C@H]1O,–,-12.7% (inactive)
CC1=C(/C=C/C(C)=C/C=C/C(C)=C/C(=O)O)C(C)(C)CCC1,inactive,–
CC(C)(C)c1cc(C(=O)O)c(NC(=O)Nc2ccc3[nH]ncc3c2)s1,–,0.346% (inactive)
CCCCCCCCCCCCCC(=O)OC(C)C,–,-30.9% (inactive)

# — PubChem BioAssay (NCATS)
